Results: PubChem BioAssay
Active and inactive are the calls of the source.

Tests used:
[1] = system: Human papillomavirus type 1a protein E7 (residues 44-93); test: small molecules binding HPV E7 44-93 – biochemical, small-molecule microarray, residues 44-93, 635 nm fluorescence, primary screen (AID 1108); settings: fluorescence 635 nm, higher = more signal;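 note: E7 fragment applied at 1 µg/mL in TBST for 1 h at 4 C; score combines spot fluorescence with its signal to noise ratio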
[2] = hepatitis C replication reporter changes, two-sided – Huh7 cells, luciferase reporter, HCV replication inhibitor project, primary screen (AID 1109); settings: Huh7 HCV replicon luciferase reporter, 48 h; higher = more signal;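 note: huh7 hepatoma cells harbouring a luciferase neomycin HCV replicon reporter; luciferase luminescence as measure of HCV replicon replication; test concentration not given here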
[3] = target: Left-right determination factor 2 (Homo sapiens) (UniProt O00292); test: small molecules binding LEFTY2 protein – biochemical, small-molecule microarray, 635 nm fluorescence scan, primary screen (AID 1110); settings: higher = more signal
Chain of Left-right determination factor 2 (Homo sapiens) (O00292 whole entry, looked up): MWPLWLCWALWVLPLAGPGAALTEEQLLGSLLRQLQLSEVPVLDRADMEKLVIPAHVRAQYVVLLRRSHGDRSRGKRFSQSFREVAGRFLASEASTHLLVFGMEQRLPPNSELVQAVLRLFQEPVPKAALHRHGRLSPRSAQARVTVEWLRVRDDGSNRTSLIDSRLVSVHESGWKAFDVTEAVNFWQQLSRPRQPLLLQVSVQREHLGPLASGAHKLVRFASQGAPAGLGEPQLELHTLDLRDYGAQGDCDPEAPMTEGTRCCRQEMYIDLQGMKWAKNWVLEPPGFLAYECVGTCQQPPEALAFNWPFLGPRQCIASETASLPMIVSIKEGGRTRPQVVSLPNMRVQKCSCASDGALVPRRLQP

[4] = target: Calmodulin-1 (Homo sapiens) (UniProt P0DP23); test: small molecules binding calmodulin-1 with EGTA – biochemical, small-molecule microarray, Cy5-labelled CALM1, profiling panel (AID 1111); settings: Cy5-CALM1 binding fluorescence, higher = more signal;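 note: labelled calmodulin applied in Tris saline Tween buffer holding calcium plus EGTA and DTT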
[5] = target: Calmodulin-1 (Homo sapiens) (UniProt P0DP23); test: small molecules binding Ca-loaded calmodulin-1 – biochemical, small-molecule microarray, Cy5-labelled CALM1, plus calcium, artefact control for SMM control-protein annotation, profiling panel (AID 1112); settings: Cy5-CALM1 binding fluorescence, higher = more signal;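 note: score merges spot fluorescence with signal to noise from triplicate slides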
[6] = probe aWnt5a binding to arrayed compounds – biochemical, biotinylated probe, 635/667 nm fluorescence, primary screen (AID 1113); settings: small-molecule microarray, higher = more signal;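 note: score merges 667 nm fluorescence intensity with signal-to-noise per printed feature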
[7] = probe aShh binding to arrayed compounds – biochemical, biotinylated probe, 635/667 nm fluorescence, primary screen (AID 1114); settings: small-molecule microarray, higher = more signal;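 note: probe is biotin-labelled aShh protein from a stem cell growth factor screen; measures binding of labelled protein to compounds printed on the slide; score merges feature fluorescence at 667 nm with signal-to-noise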
[8] = probe aNog binding to arrayed compounds – biochemical, biotinylated probe, 635/667 nm fluorescence, primary screen (AID 1115); settings: small-molecule microarray, higher = more signal;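 note: probe is biotinylated aNog protein used at 0.15 µg/mL for 1 h at 4 C; z-score combines 667 nm fluorescence of each spot with its signal to noise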
[9] = target: Torsin-1A-interacting protein 1 (Homo sapiens) (UniProt Q5JTV8); test: compound microarray binding of lysate hLAP1 – cell lysate, small-molecule microarray, COS7 lysate, 635/667 nm fluorescence, primary screen (AID 1116); settings: 635 nm fluorescence, higher = more signal
Chain of Torsin-1A-interacting protein 1 (Homo sapiens) (Q5JTV8 whole entry, looked up): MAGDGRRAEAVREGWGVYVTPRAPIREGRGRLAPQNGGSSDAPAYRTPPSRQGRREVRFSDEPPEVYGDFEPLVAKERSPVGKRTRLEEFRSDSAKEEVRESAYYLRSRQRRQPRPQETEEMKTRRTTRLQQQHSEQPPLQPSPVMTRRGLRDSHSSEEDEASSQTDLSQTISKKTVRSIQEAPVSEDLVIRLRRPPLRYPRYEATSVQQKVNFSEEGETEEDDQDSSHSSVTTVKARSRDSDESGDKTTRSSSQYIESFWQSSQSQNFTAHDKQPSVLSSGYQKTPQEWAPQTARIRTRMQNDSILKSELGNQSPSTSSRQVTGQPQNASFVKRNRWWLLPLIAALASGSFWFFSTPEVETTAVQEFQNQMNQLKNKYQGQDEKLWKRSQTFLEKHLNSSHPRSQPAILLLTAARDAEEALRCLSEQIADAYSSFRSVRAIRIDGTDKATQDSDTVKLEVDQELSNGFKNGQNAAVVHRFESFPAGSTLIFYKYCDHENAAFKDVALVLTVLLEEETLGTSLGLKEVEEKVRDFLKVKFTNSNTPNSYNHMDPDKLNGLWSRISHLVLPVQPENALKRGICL

[10] = target: Alpha-bungarotoxin (Bungarus multicinctus) (UniProt P60615); test: compounds binding labelled alpha-BTX control protein – biochemical, small-molecule microarray, Alexa647 label, 635/667 nm fluorescence, artefact control for SMM control protein annotation, profiling panel (AID 1117); settings: alpha-BTX-A647 binding fluorescence, higher = more signal
Chain of Alpha-bungarotoxin (Bungarus multicinctus) (P60615 whole entry, looked up): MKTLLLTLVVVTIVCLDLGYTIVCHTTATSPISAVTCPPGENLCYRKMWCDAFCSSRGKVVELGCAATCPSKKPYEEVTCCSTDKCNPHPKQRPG

Albumin (Bos taurus) = Albumin (Bos taurus) (UniProt P02769); test: compounds binding labelled BSA control protein – biochemical, small-molecule microarray, Alexa647 label, 635/667 nm fluorescence, artefact control for SMM control protein annotation, profiling panel (AID 1118); settings: BSA-A647 binding, fluorescence 635 nm, higher = more signal;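 note: score merges 667 nm emission intensity and signal-to-noise per printed compound spot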
Chain of Albumin (Bos taurus) (P02769 whole entry, looked up): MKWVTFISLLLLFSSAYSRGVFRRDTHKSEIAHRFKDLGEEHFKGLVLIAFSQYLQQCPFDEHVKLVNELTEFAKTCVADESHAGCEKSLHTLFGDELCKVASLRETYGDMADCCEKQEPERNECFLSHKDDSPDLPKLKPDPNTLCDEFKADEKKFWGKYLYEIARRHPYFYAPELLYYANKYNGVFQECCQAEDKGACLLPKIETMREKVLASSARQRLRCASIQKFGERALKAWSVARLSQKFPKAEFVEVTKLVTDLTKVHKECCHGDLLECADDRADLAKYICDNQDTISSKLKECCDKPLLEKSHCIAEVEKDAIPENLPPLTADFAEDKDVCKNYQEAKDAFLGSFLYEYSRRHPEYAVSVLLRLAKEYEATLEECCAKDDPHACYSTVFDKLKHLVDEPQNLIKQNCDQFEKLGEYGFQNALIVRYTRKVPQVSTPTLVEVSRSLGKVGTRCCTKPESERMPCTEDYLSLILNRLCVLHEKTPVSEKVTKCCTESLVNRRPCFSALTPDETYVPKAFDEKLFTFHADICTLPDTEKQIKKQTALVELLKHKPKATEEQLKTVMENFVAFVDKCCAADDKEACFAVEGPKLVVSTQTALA

[11] = probe aXIP binding to arrayed compounds – biochemical, NeuroSMM set, 635/667 nm fluorescence, primary screen (AID 1119); settings: small-molecule microarray, higher = more signal, called active from +8 up or from −8 down;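 note: probe is the protein aXip251-270 applied at 1 µg/mL to compound-printed slides; binding of probe to printed compounds measured as 667 nm fluorescence plus signal to noise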
[12] = probe aNOTCH3 binding on compound microarray – biochemical, small-molecule microarray, 635/667 nm fluorescence, primary screen (AID 1120); settings: higher = more signal;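 note: probe is a biotin-tagged antibody raised against NOTCH3 rather than NOTCH3 protein; score merges spot fluorescence near 667 nm with spot signal to noise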
[13] = probe aNOTCH2 binding on compound microarray – biochemical, small-molecule microarray, 635/667 nm fluorescence, primary screen (AID 1121); settings: higher = more signal;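 note: score merges feature fluorescence read at 667 nm with its signal to noise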
[14] = target: Carbonic anhydrase 2 (Homo sapiens) (UniProt P00918); test: compounds binding carbonic anhydrase 2 – biochemical, small-molecule microarray, Alexa647-labelled CAII, profiling panel (AID 1122); settings: CAII-A647 binding fluorescence, higher = more signal
[15] = COS7 lysate on small-molecule microarray, probe aHis, 635 nm (AID 1123); settings: COS7 cell lysate, fluorescence, higher = more signal;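 note: z-score combines 667nm fluorescence intensity with signal-to-noise per printed compound spot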
[16] = probe aLAP1 signal on lysate-treated microarray – cell lysate, small-molecule microarray, COS7 lysate, primary screen (AID 1124); settings: probe aLAP1, fluorescence, higher = more signal;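 note: lysate comes from COS7 cells expressing LAP1 and is applied at 0.3 µg/mL; score merges spot fluorescence near 667 nm with signal-to-noise over triplicate slides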
Sam68 (KHDRBS1) = test: compounds binding KHDRBS1 protein – biochemical, small-molecule microarray, 635 nm fluorescence, primary screen (AID 1125); settings: higher = more signal;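 note: score merges 667 nm channel intensity with signal to noise over triplicate slides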
[17] = system: Chordin-like protein 2 (CHRDL2); test: compounds binding chordin-like 2 – biochemical, small-molecule microarray, 635 nm fluorescence, primary screen (AID 1126); settings: fluorescence 635 nm, higher = more signal;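 note: printed compound slides probed with Chrdl2 protein at 4 µg/mL for 1 h at 4 C; score merges 667 nm emission intensity with signal to noise over three replicate slides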
[18] = target: Concanavalin-A (Canavalia ensiformis) (UniProt P02866); test: compounds binding concanavalin A lectin – biochemical, small-molecule microarray, Alexa647 label, 635 nm, artefact control for SMM control protein annotation, primary screen (AID 1127); settings: ConA-A647 binding fluorescence, higher = more signal;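 note: z combines 667 nm emission intensity with signal-to-noise across three replicate slides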
Chain of Concanavalin-A (Canavalia ensiformis) (P02866 whole entry, looked up): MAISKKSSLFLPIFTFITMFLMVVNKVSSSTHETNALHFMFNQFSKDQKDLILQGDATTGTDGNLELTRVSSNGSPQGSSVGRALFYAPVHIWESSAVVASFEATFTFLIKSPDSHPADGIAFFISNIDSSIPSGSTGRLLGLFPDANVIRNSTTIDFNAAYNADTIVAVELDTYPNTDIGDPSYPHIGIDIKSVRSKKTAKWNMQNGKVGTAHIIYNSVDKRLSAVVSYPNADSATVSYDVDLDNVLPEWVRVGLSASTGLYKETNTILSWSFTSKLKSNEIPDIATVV

SMILES	composite z-score [1]	z-score [2]	composite z-score [3]	composite z-score [4]	composite z-score [5]	composite z-score [6]	composite z-score [7]	composite z-score [8]	composite z-score [9]	composite z-score [10]	composite z-score (Albumin (Bos taurus))	composite Z-score [11]	composite z-score [12]	composite z-score [13]	composite z-score [14]	composite z-score [15]	composite z-score [16]	composite z-score (Sam68 (KHDRBS1))	composite z-score [17]	composite z-score [18]
CCCC=C(CCC)[C@@H](NC(=O)c1ccco1)c1ccc(C(=O)OC)cc1	1.43	-2.72	0.177	1.37	1.27	0.117	0.202	1.69	1.02	1.38	0.779	-0.0549 (inactive)	0.281	-0.0222	0.669	2.72	0.0767	1.31	-0.618	0.939
CC(C)CNC(=O)[C@@H]1c2ccccc2C(=O)N(CC23CC4CC(CC(C4)C2)C3)[C@H]1c1ccc(CO)cc1	1.34	-1.05	0.0408	0.725	0.769	-0.0685	0.14	-0.436	0.862	1.15	0.486	0.642 (inactive)	-0.004	-0.14	0.132	1.74	0.0747	0.985	-0.284	1.07
COCCOC(=O)N1C(=O)[C@@]2(c3cc(C#CCCO)ccc31)[C@H](c1ccc(O)cc1)N1[C@H](c3ccccc3)[C@H](c3ccccc3)OC(=O)[C@H]1[C@@H]2C(=O)N1CCc2cc(OC)c(OC)cc2C1	1.41	-0.561	1.14	0.422	-0.0529	0.129	-0.153	1.32	1.13	1.11	-0.997	0.454 (inactive)	0.341	0.305	0.345	1.48	1.07	1.32	0.789	1.06
C=CC[C@]1(C(=O)N(C)C)COC(c2ccc(OCCCO)cc2)=N1	0.326	1.55	-0.616	2.62	-0.372	-0.113	0.334	-0.246	2.09	0.113	0.795	-0.0102 (inactive)	0.298	0.107	0.914	3.5	1.41	1.25	-0.492	0.673
C=CCC(OC(C)=O)[C@@H]1[C@@H](N(Cc2cc3ccccc3o2)C(=O)Cc2ccc(OC)cc2)c2cc(OCCCO)ccc2N1C(=O)Cc1ccc2ccccc2c1 (stereo not given in full)	-0.687	-0.739	-0.487	-0.197	0.191	-0.0704	0.0815	-0.0642	0.475	0.615	0.402	-0.374 (inactive)	-0.0391	-0.0424	-0.061	0.491	-0.185	-0.235	-0.563	0.3
NC(=O)NCC#Cc1ccc2c(c1)[C@]1(C(=O)N2)[C@H](C(=O)Nc2nc3ccccc3s2)[C@H]2C(=O)O[C@H](c3ccccc3)[C@H](c3ccccc3)N2[C@@H]1c1ccc(OCCO)cc1	0.537	-0.942	-0.828	0.84	0.417	0.0108	-0.151	-0.464	0.281	0.9	0.0054	0.367 (inactive)	-0.0956	-0.238	0.136	0.408	0.109	-0.137	-0.258	0.318
